Assay results: paper PMC13494018
Unmarked numbers belong to inactive results. How the calls were made is not given here.

B1: d8r1_design_ppi_41_dldesign_0_cycle0_af2pred (protein)
chain: RGEEVLERVKESASRAMSLAAKDPSLSEKVLEALALASEAGRAIKTEGVEKGEELAKKAEELTKEIEEEAK
B2: d8r1_design_ppi_516_dldesign_0_cycle1_af2pred (protein)
chain: AEEELRRQIEEQGERLEEAAEELRRLAEEARERDPAAGRALEAAAESLRGLVEIAKELDPGSAQGVIQVAERVAERARRLAEEYLAA
B3: d8r1_design_ppi_891_dldesign_0_cycle0_af2pred (protein)
chain: SAVREEAERKAEEVAELAKKDPEKGLEAMKAYLEELVAAGHREAALYAAARAASLMFSDPSTLETAIAVSRYAAELAA
B4: d8r1_design_ppi_254_dldesign_0_cycle1_af2pred (protein)
chain: AAAQAAAAEALRKVREAFSEAIALTVKNPEEGEKKFKEAEKLAEAAVKEQKAVDPAVGAALAKQVEATVKSAKEIMELIKKAKE
B5: d8r1_design_ppi_1045_dldesign_0_cycle0_af2pred (protein)
chain: SADTKEGADLFTKAAEQLLKVGEELLKKGKETGDEKLIKEALKYFEAAAAYAEAAATLAAKADAAAAAKAKELKEKAKKAAEEAKKAL
B6: d8r1_design_ppi_243_dldesign_0_cycle1_af2pred (protein)
chain: DQNLKGALLIGQANAYAVAAAKAAAAAGAPAAEVQAAIDKVRAMTAEAGKLSPSLASTAERVAAIEGARLAAAA
B7: d8r1_design_ppi_1041_dldesign_0_cycle1_af2pred (protein)
chain: MEEKEEEEAKKAAKAAVDAATKVAEKAAKASTPEVAKKLTAAAKGLKGATELLAKINPKNAAAFAKAAAERFTKIAEKAVKDAA
B8: d8r1_design_ppi_701_dldesign_0_cycle1_af2pred (protein)
chain: EERRRRGEELLLEALALIGAAARDPAAAPAAVAALRAAAALVPELAPELERAAALVEAGLAAAKEAAAIVGSLALKMAS
B9: d8r1_design_ppi_86_dldesign_0_cycle1_af2pred (protein)
chain: GARAAALAAAAALNAAAAKADAAAAKAYGRAAVAAARAYFAGADGAELLALVAKVGAEDPAVAADILAIATAALAAAA
B10: d8r1_design_ppi_499_dldesign_0_cycle0_af2pred (protein)
chain: GMARSLQRAAENTAARAAEYLRDPAKAEIGRNALAAAAALTEKAAAEAGLSPEEAAAAAAATRAATLAAAA
B11: d8r1_design_ppi_793_dldesign_0_cycle1_af2pred (protein)
chain: GISPESAKKLAKQMLEDALKAAEEARKLIKEGATPEEVQKAIRGAQAAADAAEALAKVDPAVAPYAKKAKAAVEEARKLAK
B12: d8r1_design_ppi_271_dldesign_0_cycle0_af2pred (protein)
chain: AAAELAATIAAAAAAAAADGPRGLALLAGAILRAFPSLSAETLAEIIRLAAADPAAAAEAIAALAAAHPEAAPALAAALRAALAELA
B13: d8r1_design_ppi_179_dldesign_0_cycle1_af2pred (protein)
chain: MESARNAAEGIAKAAEENPESGARLGKGAVEVLAKRDIEAAVEAARLAAELSKEAGKEEVAEVMKKLAEEAEKKL
B14: d8r1_design_ppi_895_dldesign_0_cycle1_af2pred (protein)
chain: MTPEAKSAFAAAQSLADAIKLGAKEGLLTPETRAALVEKLRAAAAEAAALDPAIAPQAAALAADAEAAAA
B15: d8r1_design_ppi_167_dldesign_0_cycle0_af2pred (protein)
chain: SSEERYAEAAKLLAETAAKAAALIAKNPAVAEAAKEMQRYAARAAAALVAGDEEKAKEYKKKMEEALAKAEALVA
B16: d8r1_design_ppi_713_dldesign_0_cycle0_af2pred (protein)
chain: DEFLAEANAAAAATSPANAAALNAAFAAALAQSDVGEGIKTLAAAADALAAASTPADAANIGKATSYFIAYLSS
B17: d8r1_design_ppi_789_dldesign_0_cycle1_af2pred (protein)
chain: ALEERLRAALEAARELRERGVEEGWSPGELANAVLALAKEAGLPLEAQNTLAAAAMVPGERAEILLEKAEEIV
B18: d8r1_design_ppi_384_dldesign_0_cycle1_af2pred (protein)
chain: SAKEAAAKAARNAAAAAKKADEAGFNPKVIASLAKAAGEEALVSPESVEAAEEAAKIAEKYPSKEAQEAAKYAKELAKAAKAKAA
B19: d8r1_design_ppi_56_dldesign_0_cycle0_af2pred (protein)
chain: EAEKALKEAAEKIKKAAKEAEKDPEKAVEYFSEALAYAMRTAIKYPEIAAALGAAAAGLAEGAREAKKDVEKGVKIAEKAAKELEKA
B20: d8r1_design_ppi_823_dldesign_0_cycle1_af2pred (protein)
chain: SSSEEEIDAKLEAAVAAVKEATALAKAAVAEGPAALPALEAFAAEKTAEFAKLGGVGAAAGAALQAVVDAARAQLA
B21: d8r1_design_ppi_1162_dldesign_0_cycle1_af2pred (protein)
chain: MSLAEEAALEGQKNSPMLGAVLYGHAKRSDAAVAELLLEAAKGDAATARAQARAAAALLPPEEGARLVTDVTAALEADEKDK
B22: d8r1_design_ppi_587_dldesign_0_cycle1_af2pred (protein)
chain: MLTPEALNAIAKLGSEAGSLAAKATPEQKAEGRKLGELVAEKMLASSPEEALEIAKKLLEEGKKDLTYAVATATAASRVLRAYLQQLS
B23: d8r1_design_ppi_1481_dldesign_0_cycle0_af2pred (protein)
chain: SSEANDAALKEGMALASATLAQARALIAAGGAAAAAAAAALAEAAVARLRELGAKYPQRAASFAALGEALRREVARLAA
B24: d8r1_design_ppi_1118_dldesign_0_cycle0_af2pred (protein)
chain: SEGSEALARFAKSMAEVAKIKAEEAAKVDAEVAAIFKEAAKLYEEAAKAAKEDVEKGKKLLTEANKKMAEGLAAMKKKKA
B25: d8r1_design_ppi_23_dldesign_0_cycle1_af2pred (protein)
chain: DAEEKKKLAKKMEEMAKKVAAAGKAVPAVKAEADATAKALKAMAKLALEGSLEDAKSLLKAGEAAAKRVLEKAKAAAAAAA
B26: d8r1_design_ppi_1215_dldesign_0_cycle1_af2pred (protein)
chain: AEEVGRMALTAAEAGERIALEKVKDPATAAEGAALAKVAADALKAAAEKVPEVAERLNKAATELYKKVADAA
B27: d8r1_design_ppi_219_dldesign_0_cycle0_af2pred (protein)
chain: GERIKRNAEIVAATYAEVAALAAGEKEATARRAAGLLAAGAMSPEGREEYLAEALALAAEVGAEAAALVAEAAAAI
B28: d8r1_design_ppi_645_dldesign_0_cycle1_af2pred (protein)
chain: KIEKAKELLKKAKELLKEAKANPETAIEKAKAALADLSEAASLAAEAAKDPETKEEAEKLLAEAKKLGLEATQLLMKQSSLEEK
B29: d8r1_design_ppi_59_dldesign_0_cycle0_af2pred (protein)
chain: MSELAEEAIKALVAAHNAAAALAALGRTAEAAALSRQASEAFGKAFKALQEGDEETAKKYLEELKAIAAKAAEAAAAAAAAAAAA
B30: d8r1_design_ppi_684_dldesign_0_cycle1_af2pred (protein)
chain: AAAEEAEEKKYAMAKAAGAAASEIAKIDPALGRKVAIAAGEALSVDLETSYKILTDTLTEVAETGSPEAAAEAQKALDAVEAAYKA
B31: d8r1_design_ppi_1335_dldesign_0_cycle0_af2pred (protein)
chain: EAAAAATIEAAAKAAAEFTGLPVEEVLALAALAAADPAAARALRERLGEEDPLRAAAADVMLTVVAQAKRELA
B32: d8r1_design_ppi_560_dldesign_0_cycle0_af2pred (protein)
chain: SAEEEEEKLREEAEKAVAEAKATAAAFKAQAATATPEKAAALNAAVAALAGLIKIAEDPEARRGASRAAKSVIAHAKRVLAA
B33: d8r1_design_ppi_669_dldesign_0_cycle1_af2pred (protein)
chain: AAAAAAANVRKVGEVSIEYVERVDAVSGANFAAGAFRGLATLLPPEVAKHAAAAAEKVRETGEKETKEALIETIRTTTAEIAALIEA
B34: d8r1_design_ppi_584_dldesign_0_cycle0_af2pred (protein)
chain: AAARAAEAAALKAKAKEIAAEAFSYAALSSRDEEAKKEADKKIEELKKLAKEAKAKGLEEAAKFAEDFAEGAETLKKVVEEA
B35: d8r1_design_ppi_477_dldesign_0_cycle1_af2pred (protein)
chain: SAEDVKRAAAGLKAAAKAYAALAAENKEVKEAAKELEKAAKLLLEDPEKGREKAAEESLKLNQLVIKAAD
B36: d8r1_design_ppi_128_dldesign_0_cycle0_af2pred (protein)
chain: EELEKLKEEAKKEIKEALEYTEKAKEDPDYLAKALGHLNKARQLAAKLPSAEEVKKEIDKMISAAMAGDVEKAKEYAEKAIKLLEKD
B37: d8r1_design_ppi_295_dldesign_0_cycle0_af2pred (protein)
chain: SLKEKAEKHLELAQKYAEKAGKLRGVKIEVKGANLEELKALRKEFGAWADEAAKAGDKETAIEATRAAAHLGEAIDLLEEL
B38: d8r1_design_ppi_254_dldesign_0_cycle0_af2pred (protein)
chain: AAAKALAEAALREVGSALSEAISLTSKDPKKGEEKFKEAEALAKAKVAEMEAIDPAVGAALKAAVDALLAQTKLIMEKIKEAKK

These binders were tested against PDL1, Q9NZQ7.
PDL1, Q9NZQ7, sequence (Q9NZQ7 whole entry): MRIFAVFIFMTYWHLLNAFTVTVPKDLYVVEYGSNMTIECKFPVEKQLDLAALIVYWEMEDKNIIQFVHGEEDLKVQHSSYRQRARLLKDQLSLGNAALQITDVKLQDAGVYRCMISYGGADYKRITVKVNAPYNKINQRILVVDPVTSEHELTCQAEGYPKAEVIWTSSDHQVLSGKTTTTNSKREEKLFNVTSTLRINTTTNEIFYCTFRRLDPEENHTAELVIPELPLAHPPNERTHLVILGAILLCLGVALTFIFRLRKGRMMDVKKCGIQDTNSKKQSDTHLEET

Binder | binding in a display sort
B1 | not found
B2 | not found
B3 | not found
B4 | not found
B5 | not found
B6 | not found
B7 | not found
B8 | not found
B9 | not found
B10 | not found
B11 | not found
B12 | not found
B13 | not found
B14 | binds (active)
B15 | not found
B16 | not found
B17 | not found
B18 | not found
B19 | not found

Binder | binding in a display sort
B20 | not found
B21 | not found
B22 | not found
B23 | not found
B24 | not found
B25 | not found
B26 | not found
B27 | not found
B28 | not found
B29 | not found
B30 | not found
B31 | not found
B32 | not found
B33 | not found
B34 | not found
B35 | not found
B36 | not found
B37 | not found
B38 | not found
